One assay deals with STK32B. In words: pooled miR-30 sensor sort-seq; sequence = guide strand. The settings on record: shRNA.
Consider TTCTGCTCCTTTCACTACCGTC, for which the sensor-assay potency score (higher = more potent) is -0.907.

Consider TAATGTGAACATGTCCGTGTTC, for which the sensor-assay potency score (higher = more potent) was -0.137.

Take TTTCTTAGTGTCTCGCTTCTGC: the sensor-assay potency score (higher = more potent) is 0.225. Same read-out and setting: for TAGTGTCTCGCTTCTGCACGAT the value was -0.331; for TTGTCTGGCTTGATGTCTCTGT, 0.0607.

With TTGGATTCTAGAATCATCTCTT, the sensor-assay potency score (higher = more potent) is 0.951.

For the sequence TTCTTGAACACCGCGTCCCAGT, the sensor-assay potency score (higher = more potent) was -0.825.

In the case of AACATGTCCGTGTTCATCCAGC, the sensor-assay potency score (higher = more potent) was -0.285. With TTGCATGATCTGCAGCTCCCGG, the sensor-assay potency score (higher = more potent) was -1.07. The same measure, in the same setting: then TTTGCCAATCGCTTCTTCTTTT, with -0.852. In turn, TGTAATGTGAACATGTCCGTGT registered a sensor-assay potency score (higher = more potent) of 1.03.

The next assay deals with STMN2. Described as above. Conditions: shRNA.
In the case of TTTCTTCTGGATCTCCTCCAGG, the sensor-assay potency score (higher = more potent) was -0.912. On the same count and under the same terms, then TTTTCCTCCGCCATCTTGCTGA, with -0.369. ATCATCGTAAGTATAGATGTTG: the sensor-assay potency score (higher = more potent) was -0.449. For TAATAGCAGCTAGATTAGCCTC, the sensor-assay potency score (higher = more potent) was -0.915. On the same count and under the same terms, for TAAGTATAGATGTTGATGTTGC the value was -0.111.

For the sequence TTCACTTCCATATCATCGTAAG, the sensor-assay potency score (higher = more potent) is -0.831. With TTCTTCTTTCCTCTGCAGCCTC, the sensor-assay potency score (higher = more potent) was -0.81. Same read-out and setting: then TTCCATTTTCAGGATCAGCTTT, with -0.67; and TTTGCTTCACTTCCATATCATC, with -1.64; and TTGGAGAAGCTAAAGTTCGTGG, with -0.769. On the same count and under the same terms, for TTGATTTGCTTCACTTCCATAT the value was -0.805.

For the sequence TTCTGAAGGACTTCTCGCTCGT, the sensor-assay potency score (higher = more potent) turned out to be 0.283.

The next assay deals with STRA6. Described as above. The settings on record: shRNA.
Turning to TAGGCACTGAAGCTCATCCAAC, the sensor-assay potency score (higher = more potent) is -1.34. The same measure, in the same setting: for TGTAGCTGAAAGCACCAGCTTC the value was -0.655; for TAGTACTTGTAGATCTTGGGCA, 0.389. For the sequence TTCGGTACGTGTAGTAGCCGGG, the sensor-assay potency score (higher = more potent) was -0.203.

On to TTTCTTTCTCCAGAACCCCTGC, for which the sensor-assay potency score (higher = more potent) was -0.557. The same measure, in the same setting: then TCAATCTTCAAGAAGTTTCGGT, with 0.639; and TGAGATGTAGCACACTTCCAGA, with -1.21; and TTTCGGTACGTGTAGTAGCCGG, with -0.648.

Turning to TTGGAGGTGTGGTAGCTGCTTC, the sensor-assay potency score (higher = more potent) is -0.709. AACAGTCCCAGTATCTTCCAGG: the sensor-assay potency score (higher = more potent) is -0.995. Same read-out and setting: then TTCCTCAGAGTAGCTGCTCTGC, with -1.09; and TAGATGCAGTGTCTCAAGCAGA, with -0.804.

For a further assay, the target named is STRADB. Described as above. The settings on record: shRNA.
With TTCTACTTGGAGCTCATAGTGA, the sensor-assay potency score (higher = more potent) was -0.852. The sequence TCTGACTTCACATTATACCCAT registered a sensor-assay potency score (higher = more potent) of 0.302. Same read-out and setting: then TTACTGTGTGAGTTCCACTGGA, with 0.572; and TTCTGTAACAGCATCTGAGTTC, with -0.403.
Note: reference of the scale not given here.
